# High-throughput results: PubChem, Broad Institute
# The entries come from a sample that favours hits as a whole.
# PD-1 reverse act = activators reversing PD-1 mediated T-cell inhibition, primary screen, luminescence, primary human CD4 T cells, PD-L1 beads. CellTiter-Glo 96 h. activation, % (concentration not given with the values). 29,000 tested, under 10 active. AID 2316, 2010; call rule not given here;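 further: 0% = median vehicle wells and 100% = positive control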
# STK33 kin inh = STK33 kinase inhibitors, primary screen, biochemical, luminescence, ADP-Glo, MBP substrate; Serine/threonine-protein kinase 33 (Homo sapiens), Q9BYT3; hit rate 0.44% among 27,000; inhibition, % at 12.5 µM; in the data active means inhibition above about 20%
# Target sequence (Q9BYT3 whole entry, looked up): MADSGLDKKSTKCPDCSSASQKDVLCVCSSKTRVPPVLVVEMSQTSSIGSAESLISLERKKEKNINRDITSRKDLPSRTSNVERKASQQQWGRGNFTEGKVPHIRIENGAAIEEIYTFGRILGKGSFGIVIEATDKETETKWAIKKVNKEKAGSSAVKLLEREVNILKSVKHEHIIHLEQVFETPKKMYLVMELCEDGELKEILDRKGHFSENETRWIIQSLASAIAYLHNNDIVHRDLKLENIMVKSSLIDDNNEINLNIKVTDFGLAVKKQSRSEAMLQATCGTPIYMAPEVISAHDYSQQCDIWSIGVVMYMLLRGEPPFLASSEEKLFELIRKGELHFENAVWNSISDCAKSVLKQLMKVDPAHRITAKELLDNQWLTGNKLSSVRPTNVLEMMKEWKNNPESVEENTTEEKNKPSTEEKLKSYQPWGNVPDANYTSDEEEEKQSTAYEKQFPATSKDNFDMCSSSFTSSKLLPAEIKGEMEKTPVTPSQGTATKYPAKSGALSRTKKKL
# NOMO-1 viab = NOMO-1 AML cell viability reduction, primary screen, STK33 inhibitor project, CellTiter-Glo luminescence | inhibition, % (concentration not given with the values) | NOMO-1 AML viability, 72 h | hit rate 7.5% among 37,000; in the data active means inhibition above about 80%
# * hit, by the source's call; ? = inconclusive; . = no result shown.
SMILES,PD-1 reverse act,STK33 kin inh,NOMO-1 viab
C[C@@H]1CN([C@@H](C)CO)C(=O)c2cccc(NC(=O)c3nc4ccccc4s3)c2O[C@@H]1CN(C)Cc1ccc(C(F)(F)F)cc1,-4,.,99*
COc1ccc(C(=O)Oc2c(S(=O)(=O)c3ccccc3)c(C)nn2-c2ccccc2)cc1,-1,-3,116*
C[C@@H]1CN([C@H](C)CO)C(=O)c2cc(NS(=O)(=O)c3ccc(F)cc3)ccc2O[C@@H]1CN(C)Cc1ccc(C(F)(F)F)cc1,-1,.,112*
C=C1C(=O)O[C@@H]2/C=C(/C)CC/C=C(/C(=O)O)C[C@@H](OC(=O)/C(C)=C/C)C12 (stereo partly specified),0,-3,38
Cc1nc(S(=O)(=O)N[C@H]2CCN(Cc3cccc(OCCO)c3)C2)cn1C,.,-2,.
C[C@@H]1CN([C@H](C)CO)C(=O)Cc2cc(NC(=O)Nc3ccccc3)ccc2O[C@@H]1CN(C)CC1CCCCC1,1,0,104*
C[C@@H]1CN([C@H](C)CO)C(=O)c2cccc(NC(=O)Nc3ccc(C(F)(F)F)cc3)c2O[C@@H]1CN(C)CC1CCCCC1,-5,.,58
O=C(CSc1nc(-c2ccccc2)cs1)Nc1ccc(Cl)cc1Cl,.,1,-7
CCN1C(=O)/C(=C2\SC(=S)N(c3cccc(Cl)c3)C2=O)c2ccccc21,-1,-2,?
CCOC(=O)c1cnc(SCC(=O)Nc2ccc(Cl)cc2Cl)nc1N,-6,-4,71
O=C(Nc1cccc(Cl)c1)c1ccc(NCc2ccco2)c([N+](=O)[O-])c1,.,2,37
CNC(=O)CN(c1cc(Cl)c(Cl)cc1Cl)S(C)(=O)=O,.,6,-5
C[C@@H]1CCCCO[C@@H](CN(C)Cc2ccc(C(F)(F)F)cc2)[C@@H](C)CN([C@H](C)CO)C(=O)c2cc(NS(=O)(=O)c3ccc(F)cc3)ccc2O1,-8,1,110*
Clc1ccccc1/C=C/C=Nc1ccc(N2CCOCC2)cc1,0,.,122*
O=C(CNS(=O)(=O)c1cc(Cl)ccc1Cl)Nc1cccc([N+](=O)[O-])c1,2,-5,22
N#Cc1ccccc1NC(=O)CSc1ccccn1,0,.,27
COc1cc(OC)c(NC(=O)CSc2nnc(-c3ccccc3)n2-c2ccccc2)cc1Cl,1,-1,9
CCc1nnc(NC(=O)CSc2nc(-c3ccccc3)cc(C(F)(F)F)c2C#N)s1,3,0,5
COc1ccc(NC(=O)CN(C)S(=O)(=O)c2ccc(C)cc2)c(OC)c1,.,0,.
C[C@H]1CN([C@@H](C)CO)C(=O)c2cccc(NC(=O)Nc3cccc4ccccc34)c2O[C@H]1CN(C)C(=O)Nc1ccc(F)cc1,-5,.,87*
C[C@@H]1CN([C@@H](C)CO)C(=O)c2cc(NS(=O)(=O)c3ccc(Cl)cc3)ccc2O[C@@H]1CN(C)Cc1ccc(-c2ccccc2)cc1,0,.,123*
O=S(=O)(Cc1ccc(Cl)cc1)CC(O)COc1ccc(F)cc1 (stereo unspecified),1,.,26
C[C@@H]1CN([C@H](C)CO)C(=O)c2cccc(NC(=O)NC3CCCCC3)c2O[C@@H]1CN(C)Cc1ccc(C(F)(F)F)cc1,-1,.,29
COc1ccccc1N(CC(=O)O)S(=O)(=O)c1ccccc1,.,0,-3
O=C(/C=C/Sc1ccccn1)c1ccccc1,-3,.,114*
SMILES,PD-1 reverse act,STK33 kin inh,NOMO-1 viab
O=C(CSc1nnc(C2COc3ccccc3O2)n1-c1ccccc1)c1ccc([N+](=O)[O-])cc1 (stereo unspecified),1,0,17
C[C@@H]1CN([C@H](C)CO)C(=O)c2cccc(NC(=O)Nc3ccc(C(F)(F)F)cc3)c2O[C@H]1CN(C)Cc1ccc(Cl)c(Cl)c1,-6,.,104*
Cc1ccc(C(C)C)c(OCCSc2nc(N)cc(N)n2)c1,-5,-3,51
O=C1/C(=C/c2c[nH]c3ccccc23)CSc2ccccc21,1,.,113*
CCc1cccc(C)c1NC(=O)CN(C)S(=O)(=O)c1ccc(Cl)cc1,3,-3,-9
C[C@H]1CN([C@@H](C)CO)C(=O)c2cccc(NC(=O)c3ccc(-c4nccs4)cc3)c2O[C@H]1CN(C)Cc1ccc(C(=O)Nc2ccccc2N)cc1,-2,.,101*
COc1cccc2cc(C(=O)C3C(=O)C(=O)N(c4cc(C)on4)C3c3ccccc3)oc12 (stereo unspecified),.,-5,-4
CCc1ccc(NC(=O)CSc2ncnc3sc4c(c23)CCC(C)C4)cc1 (stereo unspecified),3,3,46
C[C@@H]1CN([C@@H](C)CO)C(=O)c2cccc(NC(=O)Nc3ccc4c(c3)OCO4)c2O[C@H]1CN(C)Cc1ccc(Cl)c(Cl)c1,-7,.,102*
COc1ccc(-c2oc(NC(=O)Cc3ccc(OC)c(OC)c3)c(C#N)c2-c2ccc(OC)cc2)cc1,.,0,40
C[C@H]1CN([C@@H](C)CO)C(=O)Cc2cc(NC(=O)Nc3ccc(C(F)(F)F)cc3)ccc2O[C@@H]1CN(C)S(=O)(=O)c1ccccc1,2,0,5
COc1ccc(CC(=O)NN2C(=O)CSCC2=O)cc1OC,1,.,3
